Records with an inconclusive call do not appear. Where a call stands in place of a potency, no number is given. Values without a mark were called inactive. The source made the active and inactive calls. The call rests on the fitted dose curve; in most records, active means well fitted inhibition curve with a large enough effect; inconclusive means small, poorly fitted or top-dose-only effect; inactive means no such curve, though single readings can be large or run the other way.
Potency means the concentration at half of the fitted maximal effect.

The target of the test is Luciferin 4-monooxygenase (Photinus pyralis) (UniProt P08659). In words: Confirmatory firefly luciferase (FLuc) qHTS assay for identification of artifact compounds. As to conditions: purified FLuc enzyme, luminescence, 5 min; series mostly up to 38.9 µM. The text has this: PI: Alexander Tropsha Ph.D. UNC Eshelman School of Pharmacy University of North Carolina, Chapel Hill, North Carolina Hits from high-throughput screening (HTS) of chemical libraries are often false positives due to their interference with the assay detection technology. In response to this problem, we generated the largest publicly available library of chemical liabilities and developed a free webtool to predict HTS artifacts, both of which are described herein. More specifically, we generated, curated, and integrated HTS datasets for thiol reactivity, redox activity, and luciferase (firefly and nano) activity. Using these curated datasets, we developed and validated several Quantitative Structure-Interference Relationship (QSIR) models to predict nuisance behavior. […] These models were employed for virtual profiling of the National Center for Advancing Translational Science's (NCATS) in-house library, and 256 compounds for each assay were selected for the experimental validation of nuisance behavior. The BA for these external predictions ranged from 58 to 78% for compounds within the applicability domains of the models. […] The models developed in this study, along with aggregation models previously developed by our group (SCAM Detective) were implemented in "Liability Predictor," an online tool which may be used as part of chemical library design or for triaging HTS hits. Both the models and the curated datasets are publicly available at https://liability.mml.unc.edu/.
PROTOCOL TABLE SEQUENCE No. (e.g., 1, 2, 3, etc.); […] (e.g., Cells, Incubation, Reagent, etc.); VALUE; DESCRIPTION. 1; Reagent; 3 uL; Luciferase substrate mixture. 2; Compounds and control; 16 nL; Kalypsis pin tool (Wako USA) equipped with a 1536-well pin head. 3; Incubation; 15 min. 4; Reagent; 1 uL; Luciferase enzyme. 5; Incubation; 5 min. 6; Detection; Luminescence, ViewLux microplate reader. NOTES (numbers refer to Sequence numbers above) 1. 3 uL of luciferase substrate mixture containing D-luciferin and ATP (final concentrations of 10 uM and 10 uM, respectively) in assay buffer (10 mM Mg-acetate, 0.01% Tween-20, 0.05% bovine serum albumin, 50 mM Tris acetate, pH 7.6) was dispensed into all wells of a 1536-well assay plate (solid-bottom white plate; Greiner Bio One, Monroe, NC). 2. A Wako Pin-tool (Wako Automation, Richmond, VA) was used to transfer 16 nL of compounds (consisting of 7-plates in qHTS format, final concentration range 18.3 nM to 114 uM) or control PTC124 (final concentration range 1.22 nM to 40 uM). 3. 15 min. incubation at room temperature protected from light. 4. 1 uL of luciferase enzyme (final concentration 10 nM, Photinus pyralis luciferase) or buffer was dispensed for a final assay volume of 4 uL. 5. Plates were centrifuged (121xg, 15 seconds) and incubated for 5 minutes. 6. Samples were read for luminescence on a ViewLux CCD imager (PerkinElmer). Data were normalized to no-enzyme (0% activity) and no-inhibitor (DMSO; 100%) controls and the resulting percent inhibition data were fitted to a 4-parameter Hill equation using NCATS in-house software.
`COc1ccc(NC(=O)C2CCCN(S(=O)(=O)c3cccc4nonc34)C2)cc1Cl` (stereo not given): the Potency entry is “inactive”.
As to `CC(C)Nc1ccc(-c2nc(-c3ccccn3)no2)cc1[N+](=O)[O-]`, the Potency was 3440 nM (active).
As for `CCN(C(=O)Cn1nc(Cc2cccnc2)c2ccccc2c1=O)c1cc(C)ccc1C`, the Potency result is “inactive”.
For `COc1ccc(NC(=O)c2cc(-c3ccccc3O)no2)cc1`, the Potency entry was “inactive”.
Same read-out and setting: the same measure for `CCOC(=O)c1c(C)[nH]c(C)c1S(=O)(=O)N1CCC(C(=O)NCc2ccc(OC)cc2)CC1`: “inactive”; for `CO[C@H]1[C@@H](O)[C@H](N)[C@@H](O[C@H]2O[C@H]([C@H](C)N)CC[C@H]2N)[C@H](O)[C@@H]1N(C)C(=O)CN`: “inactive”; for `COc1ccc(C2Nc3ccccc3C(=O)N2Cc2ccccc2)cc1Oc1ccc(NC(C)=O)cc1` (stereo not given): “inactive”.
For `COc1ccc(CCNC(=O)c2c(C)oc3ncn(C)c(=O)c23)c(OC)c1`, the Potency entry was “inactive”.
For the molecule `[O][C@H]1[C@@H](O)[C@@H](CO)O[C@@H](O[C@@H]2[C@@H]3OC[C@H]2O[C@H](O[C@@H]2[C@@H](O)[C@H](C[C@@H]4[C@@H]5OC[C@H]4O[CH][C@@H]5O)O[C@H](CO)[C@@H]2OS(=O)(=O)O)[C@@H]3OS(=O)(=O)O)[C@@H]1O`, the Potency result was “inactive”.
With `CCC(=O)N1CCc2cc(CNC(=O)Nc3cc(OC)c(OC)c(OC)c3)ccc21`, the Potency result was “inactive”.
As for `Cc1ccc(OC(C)C(=O)NCC2(N3CCOCC3)CCCCC2)cc1C` (stereo not given), the Potency result is “inactive”.
In the case of `O=C(/C=C/c1ccc(O)c(O)c1)c1ccc(O[C@@H]2O[C@H](CO)[C@@H](O)[C@H](O)[C@H]2O)c(O)c1O`, the Potency entry is “inactive”.
Same read-out and setting: the same measure for `CCOC(=O)c1ccc(N2C(=O)c3n[nH]c(-c4ccco4)c3C2c2ccc(C)cc2)cc1` (stereo not given): “inactive”; for `CC(C)CN(CCNC(=O)c1cn(C)c2ccc(S(=O)(=O)N3CCOCC3)cc2c1=O)CC(C)C`: “inactive”; for `CCc1ccccc1NC(=O)c1nc(-c2ccncc2)no1`: “inactive”.
Same read-out and setting: with `COc1cc(C2C(C(=O)Nc3ccc(Cl)cc3)=C(C)Nc3nc(SC)nn32)cc(OC)c1OC` (stereo not given) the entry was “inactive”; with `CCC(Sc1ncc(S(=O)(=O)c2ccc(Cl)cc2)c(=O)[nH]1)C(=O)Nc1ccc(OC)cc1` (stereo not given), “inactive”; with `Cc1ccc(-c2nc3scc(CCNS(=O)(=O)c4ccc(F)c(C)c4)n3n2)cc1`, “inactive”.
Turning to `O=C(O)CCCC/C=C\C[C@@H](O)/C=C/C=C/C=C\[C@@H](O)CCCC(=O)O`, the activity change, negative = inhibition is -5.27% [at 0.322 µM].
In the case of `COc1ccc(NC(=O)C(C)n2nc(-c3cc(C)ccc3C)c3c(c2=O)CCCC3)cc1` (stereo not given), the Potency result is “inactive”.
For the molecule `COc1cc(=O)n2c(c1C(=O)N(C)Cc1nccs1)CCN(Cc1cc(C)cc(C)c1)CC2`, the Potency result was “inactive”.
Still for that read-out and setting: with `CC1OC(OCC2OC(Oc3cc(O)c4c(c3)OC(c3ccc(O)cc3)CC4=O)C(O)C(O)C2O)C(O)C(O)C1O` (stereo not given) the entry was “inactive”.
`COC(=O)c1scc(-c2ccc(C)cc2)c1S(=O)(=O)Nc1ccc(NC(C)=O)cc1`: the Potency entry is “inactive”.
Still for that read-out and setting: with `COc1cccc(-c2nnc(Nc3nc4ccc(OC)cc4s3)o2)c1` the entry was “inactive”; with `COc1ccc(C2N(Cc3ccccc3)C(=O)c3ccccc3N2C)cc1COc1ccc(NC(C)=O)cc1` (stereo not given), “inactive”; with `COc1ccc(C2C(C(=O)Nc3ccccc3)=C(C)Nc3c(C(=O)Nc4ccccc4)cnn32)cc1` (stereo not given), “inactive”.
Same read-out and setting: the same measure for `O=C1C(c2ccc(F)cc2)N(CCc2ccc(Cl)cc2)C(=O)CN1C1CCCCC1` (stereo not given): “inactive”; for `O=C(c1ccc2c(c1)N(Cc1ccccc1)C(=O)c1ccccc1S2(=O)=O)N1CCN(c2ccccc2)CC1`: “inactive”; for `Cc1cccc(C(=O)Nc2ccc(-c3nc4ncccc4o3)cc2C)c1`: “inactive”.
The same measure, in the same setting: the same measure for `CCCc1nn2cc(-c3ccc(C)c(C)c3)nc2s1`: 770 nM (active); for `O=C(COc1ccccc1C(=O)Nc1ccccc1)Nc1cccc([N+](=O)[O-])c1`: “inactive”; for `CCCn1c(-c2cccc(Br)c2)nc2ccccc21`: “inactive”.
`CO[C@@H]1[C@@H](O[C@@H]2O[C@H](C)[C@@H](O[C@H]3C[C@@](C)(O)[C@@H](OC(=O)CC(C)C)[C@H](C)O3)[C@H](N(C)C)[C@H]2O)[C@@H](CC=O)C[C@@H](C)C(=O)/C=C/C2OC2C[C@@H](C)OC(=O)C[C@H]1OC(C)=O` (stereo not given in full): the Potency result was “inactive”.
In the case of `C=C[C@](C)(O)CCC1C(=C)CC(O)C2C(C)(C)CCCC12C` (stereo not given in full), the Potency entry is “inactive”.
Still for that read-out and setting: the same measure for `Cc1ccc(CN(C(=O)COc2ccc([N+](=O)[O-])cc2)c2ccccn2)cc1`: “inactive”; for `O=C(Nc1ccccc1-c1nc2ccccc2s1)c1cc(Cl)cc(Cl)c1`: “inactive”; for `O=C=Nc1ccc(Cc2ccc(N=C=O)cc2)cc1`: “inactive”.
Take `CC1CCCCN1S(=O)(=O)c1cc2c3c(c1)CC(=O)N3CCC2` (stereo not given): the Potency result is “inactive”.
In the case of `CC(C)(C)OC(=O)N1CCN(c2ccc(NCc3ccc(-c4ccc(C#N)cc4)nc3)cc2)CC1`, the Potency result is “inactive”.
The same measure, in the same setting: the same measure for `CC(NC(=O)CSc1nc(-c2ccccc2F)nc2cc(=O)[nH]n12)c1nc2ccccc2n1C` (stereo not given): “inactive”.

The values above are taken from PubChem BioAssay AID1845227 (National Center for Advancing Translational Sciences (NCATS), 2023).
